# Laboratory results: PubChem BioAssay AID2014 (Sanford-Burnham Center for Chemical Genomics, 2009)
# Among all 290,000 compounds or so, about 3,000 (1%) were called active. The sample holds actives, similar compounds and a random draw of the others, so the mix is not that of the screen. The rule behind the calls is not given here.
# Target: Polyadenylate-binding protein 1 (Homo sapiens) (UniProt P11940)
# Assay: blockers of PABP interaction with poly(A) – biochemical, fluorescence polarization, uHTS, primary screen (AID 2014);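 note: calls also rest on retests at 20 µM and on dose response follow-up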
# Settings: PABP-poly(A) RNA binding, stronger effect = higher value
# Chain of Polyadenylate-binding protein 1 (Homo sapiens) (P11940 whole entry, looked up): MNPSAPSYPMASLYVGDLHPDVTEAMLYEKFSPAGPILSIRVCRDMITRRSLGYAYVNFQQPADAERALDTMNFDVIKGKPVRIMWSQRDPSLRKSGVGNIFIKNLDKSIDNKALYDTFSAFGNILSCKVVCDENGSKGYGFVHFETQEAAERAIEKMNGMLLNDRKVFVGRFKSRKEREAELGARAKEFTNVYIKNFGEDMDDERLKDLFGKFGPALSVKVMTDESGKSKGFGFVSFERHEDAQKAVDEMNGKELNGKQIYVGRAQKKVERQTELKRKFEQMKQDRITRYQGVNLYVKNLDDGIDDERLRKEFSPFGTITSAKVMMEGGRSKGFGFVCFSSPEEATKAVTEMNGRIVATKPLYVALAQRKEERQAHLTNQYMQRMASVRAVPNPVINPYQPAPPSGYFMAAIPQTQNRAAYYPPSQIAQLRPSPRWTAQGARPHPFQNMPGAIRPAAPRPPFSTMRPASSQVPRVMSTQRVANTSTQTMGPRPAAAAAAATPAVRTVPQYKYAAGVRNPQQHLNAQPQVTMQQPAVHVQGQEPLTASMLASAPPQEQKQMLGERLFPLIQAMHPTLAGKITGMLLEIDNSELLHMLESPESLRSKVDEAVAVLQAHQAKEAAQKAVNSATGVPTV
SMILES,inhibition (at 35 µM),"inhibition (confirmation repeats, at 20 µM) [%]"
Cc1cccn2c(=O)c3cc(C(=O)NCC4CCCO4)c(=N)n(Cc4ccc(F)cc4)c3nc12 (stereo not given),-1% (inactive),–
Cc1ccc(CCC(=O)Nc2ncc(Cc3cc(Cl)ccc3Cl)s2)o1,29.5% (inactive),–
O=C(OCc1cc(Cl)ccc1OC(F)F)c1cccnc1,16.1% (active),81.2
NC(=O)COc1ccccc1C(=O)NC12CC3CC(CC(C3)C1)C2,-0.3% (inactive),–
COc1ccccc1/C=C/C(=O)NC1CC2CCC1C2 (stereo not given),13.8% (inactive),–
COc1ccc(-c2csc(Cc3nc(O)cs3)n2)cc1,70.4% (active),52.3
COCCN1C=C2C(=O)C(C)(OC(=O)C3CCCC3)C(=O)C=C2C=C1c1ccsc1 (stereo not given),61% (active),–
O=C(O)c1ccc(-n2nc(-c3ccccc3)c3ccccc3c2=O)cc1,8.1% (inactive),–
Cc1cc(C(=O)NCCc2ccc(Cl)cc2)c(C)o1,0% (inactive),–
O=C(NC(=S)Nc1ncccn1)c1ccccc1Br,2.7% (inactive),–
CC(C)c1ccc(Cc2nnc(NCCCO)[nH]c2=O)cc1,3.4% (inactive),–
CCCCOC(=O)Cn1c(=O)n(CC(=O)OCCCC)c2cc(C)ccc21,-8.1% (inactive),–
O=C1OC(/C=C/c2ccccc2)=NC/1=C/c1ccco1,16.6% (inactive),5.2
NS(=O)(=O)c1ccc(NC(=S)N2CCCC2)cc1,28.2% (active),50.5
O=C(c1cccs1)N(C(=O)c1cccs1)c1ccccn1,0.2% (inactive),–
Cc1cccc(NC(=O)/C(=C\c2ccco2)NC(=O)c2ccccc2)c1,52.1% (active),–
NC(=O)c1c(Nc2nc3c(F)cccc3s2)sc2c1CCCC2,-15.3% (active),73.7
Cc1ccc(SCCSc2ncccn2)cc1,8.3% (inactive),–
Cc1c(CC(=O)NCCCCCC(=O)O)c(=O)oc2cc3occ(-c4ccccc4)c3cc12,15.4% (inactive),–
C[C@@H](NC(=O)[C@@H]1Cc2ccccc2CN1)C(=O)NC1CCCC1,21% (inactive),–
O=C(CCc1nnc2ccc(NCCCN3CCCC3=O)nn12)NCc1ccccc1Cl,2.5% (inactive),–
CC(=O)Cn1cnc2c(cnn2-c2ccccc2)c1=O,-4.8% (inactive),–
Cc1cccc(OCC(O)Cn2c(N3CCCCC3)nc3c2c(=O)[nH]c(=O)n3C)c1 (stereo not given),-7.3% (inactive),–

SMILES,inhibition (at 35 µM),"inhibition (confirmation repeats, at 20 µM) [%]"
COC(=O)CCCC1=CC2=C(c3ccccc3)C(=O)C(C)(OC(=O)C3CCCC3)C(=O)C2=CN1c1ccc(OC)cc1 (stereo not given),12.6% (inactive),–
Cc1cc(C)c2nc(NC(=O)C3CCCO3)sc2c1 (stereo not given),-13.4% (inactive),–
Cc1cc(=O)oc(C)c1C(=O)Nc1cnc2ccccc2c1,104% (active),–
CC1CN(C(=S)Nc2ccc(S(N)(=O)=O)cc2)CC(C)O1 (stereo not given),-12.5% (inactive),–
O=C(CCS(=O)(=O)c1ccc(Br)cc1)NCCc1ccc(Cl)cc1,19.8% (inactive),10.6
Nc1nnn(CC(=O)N/N=C/c2ccc(O)cc2)n1,15.3% (inactive),–
O=C(Cc1cccs1)Nc1ccc([N+](=O)[O-])cc1,2.1% (inactive),–
CNC(=O)CN1C(=O)NC(c2ccccc2)(c2ccccc2)C1=O,-6.2% (inactive),–
COCCCNc1nc2c(-c3cccc(C)c3)nnn2c2ccc(Cl)cc12,3.2% (inactive),–
CC1(C)Oc2ccc3ccc(=O)oc3c2/C(=C/NCCO)C1=O,51.8% (active),–
O=C(OCc1ccc(-c2ccccc2)cc1)c1cccc(O)c1,10.5% (inactive),–
N#Cc1cccc(CN2CCC(=O)N([C@H](CO)c3ccccc3)CC2)c1,5.7% (inactive),–
CNC(=S)N1CCC(NC(=O)C(Cc2ccc(F)cc2)NC(C)=O)CC1 (stereo not given),63.2% (active),–
COc1ccc(Cc2nnc(SCC(=O)Nc3ccc(C)c(C)c3)o2)cc1OC,-6.8% (inactive),–
O=c1nc2s/c(=C\c3ccco3)c(=O)n2nc1Cc1ccccc1,75.7% (active),–
CO/N=C(\N)c1ccc([N+](=O)[O-])cc1,-0.6% (inactive),–
O=C(N/N=C/c1ccccc1O)/C(=C/c1ccccc1)CCO,-0.9% (inactive),–
C[N+]1(CCNC(=O)/C=N/O)CCCCC1,63.4% (active),–
CCCc1nc2c(c(=O)c3ccccc3n2C)c(=O)n1-c1cc(C)cc(C)c1,4.7% (inactive),–
CC(C)(C)NC(=O)CSc1nnc(NC(=O)CCc2ccccc2)s1,-1.7% (inactive),–
COc1cc(NC(=O)CSc2ccc(-c3cccnc3)nn2)cc(OC)c1,15.1% (inactive),–
CCn1c(=O)c2ccccc2n(CC(=O)N2CCCc3ccccc32)c1=O,-1.4% (inactive),–
CCC(=O)Nc1ccc(S(=O)(=O)Nc2c(NC)c3ccccc3oc2=O)cc1,0.6% (inactive),–

SMILES,inhibition (at 35 µM),"inhibition (confirmation repeats, at 20 µM) [%]"
Cc1cccc(C(=O)NNC(=O)CSc2nnc(C(C)C)n2C)c1,0.1% (inactive),–
CCN(CC)c1ccc(/C=N/NC(=O)c2cnccn2)c(O)c1,-7.1% (inactive),–
O=C1CCNCCN1[C@H](CO)Cc1ccccc1,-8.7% (inactive),–
CCCC1=Nc2cc(C(=O)NCCN3CCCC3)ccc2Sc2ccccc21,-16.5% (inactive),–
Cc1c(-c2ccccc2)nc(N)c(C#N)c1-c1cccs1,-3.2% (inactive),–
CC(C)c1ccccc1OCC(O)CN(CC(O)COc1cccc2ccccc12)C(C)C (stereo not given),5.7% (inactive),–
COc1cccc(C(=O)N/N=C(\C)c2cccc(NC(=O)c3ccc(F)cc3)c2)c1OC,-0.8% (inactive),–
Cc1ccc(-c2nn(-c3ccccc3)cc2/C=C2\SC(=S)N(CCCCCC(=O)O)C2=O)o1,35.4% (active),54.4
O=C1NN(c2ccccc2)C(=O)/C1=C/c1ccc(-c2cccc(C(=O)O)c2)o1,36.5% (inactive),–
COc1ccc(C(O)(C2CCCCC2)C(CN2CCCC2)c2ccccc2)cc1 (stereo not given),12.9% (inactive),–
CC(/C=N/NC(=O)c1cc(-c2ccc3ccccc3c2)n[nH]1)=C\c1ccco1,9.9% (inactive),8.9
COc1ccc(C(=O)NC2=NCCS2)c(OC)c1,-7.6% (inactive),–
CC1CSc2nnc(CCc3ccccc3)n21 (stereo not given),-2.9% (inactive),–
Cc1ccc(N2C(=O)C3C4C=CC(CC4)C3C2=O)cc1Cl (stereo not given),0.6% (inactive),–
CCOC(=O)N1CCN(C(=O)COc2ccc(Br)cc2)CC1,-4.7% (inactive),–
COc1cccc(/C=C2/SC(=S)N(CC(=O)NC3C=CS(=O)(=O)C3)C2=O)c1 (stereo not given),8.2% (inactive),–
COc1ccc(S(=O)(=O)Nc2ccc(F)cc2)c(C)c1C,-4.6% (inactive),–
COc1ccc(Cc2nc3ccc(C(=O)NCC4CCOCC4)cc3o2)cc1OC,11.1% (inactive),–
N#Cc1ccccc1CN1C(=O)S/C(=C/c2cccn2-c2cccc(C(=O)O)c2)C1=O,37.4% (active),65.8
C/C(=N\NC(=O)CC(C)C)c1c(C(F)(F)F)[nH]n(-c2nc3ccccc3s2)c1=O,-1.1% (inactive),–
CC1(C)CC(=O)NC=C(c2ccccc2)C1,-9.5% (inactive),–
O=C(Nc1ncc2c(n1)CC(c1ccco1)CC2=O)c1ccc(Cl)cc1 (stereo not given),65.9% (active),–
COc1ccc(/C=N/OCc2ccccc2C#N)c(OC)c1,12.1% (inactive),–

SMILES,inhibition (at 35 µM),"inhibition (confirmation repeats, at 20 µM) [%]"
COc1ccc(NS(=O)(=O)c2ccc(F)cc2F)cn1,70.3% (active),–
COc1ccc(CNC(=O)C(=O)NCC2OCCN2C(=O)c2ccc(OC)cc2)cc1 (stereo not given),-1% (inactive),–
CC(C)(C)OC(=O)NNc1c2ccccc2nc2ccccc12,-1.9% (inactive),–
O=C(NCc1ccccn1)c1ccc2nc(-c3ccco3)c(-c3ccco3)nc2c1,77.7% (active),–
O=C1OCC2=C1C(c1ccccc1)CC(=O)N2c1cccc(F)c1 (stereo not given),68% (active),65.5
Cc1c(-c2cccc(Cl)c2)nc2ccccc2c1C(=O)OCC(=O)N(C)C1CCS(=O)(=O)C1 (stereo not given),6.7% (inactive),–
COCCCNS(=O)(=O)c1cccc(S(=O)(=O)c2cccc(S(=O)(=O)NCCCOC)c2)c1,-6.2% (inactive),–
COc1cccc(CNc2ncc(-c3ccccc3)n2C)c1,-1.9% (inactive),–
Nc1nc(SCC(=O)Nc2cc(C(F)(F)F)ccc2Cl)[nH]c(=O)c1NC(=O)c1ccco1,2.8% (inactive),–
O=C(O)c1cc(S(=O)(=O)N(Cc2ccccc2)c2cccc(C(F)(F)F)c2)ccc1Cl,7.3% (inactive),–
O=C(NNS(=O)(=O)c1ccc(Cl)cc1)C1CCN(Cc2ccccc2)CC1,-4% (inactive),–
COc1ccc(NS(=O)(=O)c2ccc(N3CCOCC3)c(NC(=O)c3ccccc3Br)c2)cc1,3.8% (inactive),–
COc1cc(/C=N\Nc2ccc([N+](=O)[O-])cn2)ccc1OCC(=O)O,13.3% (inactive),–
COc1ccccc1CNS(=O)(=O)CC12CCC(CC1=O)C2(C)C (stereo not given),3.9% (inactive),–
O=S(=O)(c1ccc(F)cc1)N1CC=C(c2ccccc2)CC1,4.6% (inactive),–
Cc1ccc(C(=O)OC2CCCN(C)C2)cc1 (stereo not given),-1.5% (inactive),–
COc1cccc(NC(=O)N2CCC(NC(=O)C(Cc3cccc(C)c3)NC(C)=O)CC2)c1 (stereo not given),2.7% (inactive),–
COc1ccc2cc(C(=O)NCC3CCCO3)[nH]c2c1 (stereo not given),0.3% (inactive),–
S=C(NCc1ccc2c(c1)OCO2)NCc1ccco1,2.5% (inactive),–
Cc1cc(Cl)c2oc(C(=O)N3CCC(O)(c4ccccc4)CC3)c(C)c2c1,3.6% (inactive),–
Cc1ccc(S(=O)(=O)NC(=O)c2cccc(C)c2)cc1,4.3% (inactive),–
